The record followed here is PubChem BioAssay AID504321 (NMMLSC, 2011).

Active and inactive are the calls of the source.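 Rule for the calls: active = GFP response vs DMSO above 150% with enough events counted; inconclusive = fewer than 70 events counted for a yeast strain; inactive = the rest.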

The nature of the assay: MEP2-GFP expression modulation in yeast, confirmation, flow cytometry, third cherry pick, S. cerevisiae (AID 504321).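 Note: median per-cell GFP fluorescence by flow cytometry across all yeast cells; ratio of sample to DMSO median GFP so 100% equals the DMSO level.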 As to conditions: S. cerevisiae MEP2-GFP strain, 3 h, at 10 µM, active compounds read high.
Turning to `C/C(=N\NC(=O)c1cccc2ccccc12)c1cccnc1`, the GFP response vs DMSO was 108% (inactive). For `COc1ccccc1Nc1nc(NCCCN(C)C)nc(N)c1[N+](=O)[O-]`, the GFP response vs DMSO is 112% (inactive). Regarding `Cc1ccc(NC(=O)O/N=C2\CCCCC2c2ccc([N+](=O)[O-])cc2[N+](=O)[O-])cc1` (centres undefined), the GFP response vs DMSO is 105% (inactive). The same measure for `C[n+]1cccc2c(Br)ccc([O-])c21`: 114% (inactive); for `CCC(C)Nc1nc(N)c([N+](=O)[O-])c(Nc2cc(OC)ccc2OC)n1` (centres undefined): 114% (inactive); for `O=C(O)c1ccc(C=NNC(=O)c2cccc3ccccc23)cc1`: 103% (inactive). As for `N#Cc1c(N)nc(N)nc1Nc1ccc(Br)cc1`, the GFP response vs DMSO is 110% (inactive).

With `Oc1c(I)cc(Cl)c2cccnc12`, the GFP response vs DMSO was 181% (active). Turning to `CN(C)CCCNc1cc(O)c2ncccc2c1`, the GFP response vs DMSO was 118% (inactive). The same measure for `Cn1c(NCCO)nc2c(c1=O)C1(CCCCC1)Cc1ccccc1-2`: 108% (inactive).

With `CNc1nc(N)c([N+](=O)[O-])c(Nc2cccc(Cl)c2)n1`, the GFP response vs DMSO is 170% (active). As for `C/C(=C\C(=O)c1ccc(Cl)cc1)Nc1ccc(Br)cc1`, the GFP response vs DMSO is 105% (inactive).

Regarding `CC(=O)NC(C)c1cc(Cl)c2cccnc2c1O` (centres undefined), the GFP response vs DMSO was 99% (inactive). On to `O=C(N/N=C/c1ccccc1)c1cccc2ccccc12`, for which the GFP response vs DMSO is 103% (inactive). The same measure for `CC(=O)Nc1ccc(-c2nc3ccccc3o2)cc1`: 110% (inactive); for `Cc1ccc2c(C)ccc(O)c2n1`: 114% (inactive); for `O=C1c2ccccc2C(=O)c2c1cccc2N(CCO)CCO`: 108% (inactive). The same measure for `Cc1ccc(C)c(Nc2ncnc(N)c2[N+](=O)[O-])c1`: 108% (inactive); for `Cc1ccc(C(=O)Nc2nc(-c3ccccn3)cs2)o1`: 103% (inactive); for `Cc1cccc(Nc2cc(=O)[nH]c(=O)[nH]2)c1`: 108% (inactive). The same measure for `COc1cccc2c(Cl)c(CCCl)c(C)nc12`: 101% (inactive). With `COc1ccc(NC(=O)O/N=C2/CCCc3ccc(OC)cc32)cc1`, the GFP response vs DMSO is 112% (inactive). Consider `OCCN1CCN(c2ncnc3ccc(Br)cc23)CC1`, for which the GFP response vs DMSO is 112% (inactive). Turning to `Cc1cc(C)c2ccc(C(=O)O)nc2c1O`, the GFP response vs DMSO is 112% (inactive).

On to `Cc1ccc2nc(-c3ccc(NC(=O)c4cccnc4)cc3)oc2c1`, for which the GFP response vs DMSO is 114% (inactive). The same measure for `Cc1nc(Nc2ccc(Cl)cc2)c(C#N)c(=O)[nH]1`: 108% (inactive); for `Brc1ccc2ncnc(NCc3ccccc3)c2c1`: 105% (inactive). Take `COc1cccc(OCc2cc(C(=O)N3CCN(C)C(c4ccccc4)C3)no2)c1` (centres undefined): the GFP response vs DMSO is 108% (inactive). Turning to `CCCC(=O)Nn1cnc2c(c1=O)C1(CCCCC1)Cc1ccccc1-2`, the GFP response vs DMSO is 105% (inactive). Take `CC(C)Nc1ncnc2ccc(Br)cc12`: the GFP response vs DMSO is 112% (inactive). The same measure for `CCC(=O)Nn1cnc2c(c1=O)C1(CCCCC1)Cc1ccccc1-2`: 110% (inactive); for `O=C(Nc1ccccc1Cl)ON=C1c2ccccc2-c2ccccc21`: 108% (inactive); for `COc1cccc(N/C(C)=C/C(=O)c2ccc(Br)cc2)c1`: 101% (inactive). Turning to `CCN(CC)C(=O)Oc1cc(=O)n(C)c2ccccc12`, the GFP response vs DMSO was 112% (inactive).

For `Oc1c(Br)cc(Br)c2cccnc12`, the GFP response vs DMSO was 189% (active). The same measure for `COc1cccc(N/C=C/C(=O)c2ccc(Cl)cc2)c1`: 114% (inactive); for `C=CCNc1ncnc2ccc(Br)cc12`: 110% (inactive). The same measure for `C/C(=C\C(=O)c1ccc(C)cc1)Nc1cccc(O)c1`: 108% (inactive); for `O=C(N/N=C/c1ccccc1O)c1cccc2ccccc12`: 110% (inactive).
